Several values for one entry are separate records, joined by “and”; a condition that tells them apart may be missing. Equal entries are not always repeated. About 79,000 compounds went through this panel and 15% of them were active in at least one assay; those are over-represented in the sample as a whole. No stated cut-off is given here; in the data, active means growth inhibition above about 70%; inactive means the rest.
Columns and labels:
[1] = NCI Yeast Anticancer Drug Screen. Data for the rad50 strain (AID 155);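 further: 0% = growth of vehicle-only cultures of the same strain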; conditions: S. cerevisiae rad50 strain growth inhibition; at 50.0 µM; hits give high values
How it was run: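 Yeast carrying a defined DNA repair defect were exposed to test compounds, and growth was compared with vehicle-treated controls to give percent inhibition.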

[2] = NCI Yeast Anticancer Drug Screen. Data for the mec2-1 strain (AID 157); conditions: S. cerevisiae mec2-1 strain, at 50.0 µM, hits give high values
How it was run: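 Growth inhibition is read against vehicle-treated controls after compound exposure of the mec2-1 yeast strain, which is defective in DNA damage repair or cell cycle control.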

[3] = NCI Yeast Anticancer Drug Screen. Data for the sgs1 mgt1 strain (AID 161);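 further: 0% = growth of cultures given vehicle only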; conditions: S. cerevisiae sgs1 mgt1 strain, at 50.0 µM, hits give high values
How it was run: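 Yeast cells carrying a defined DNA-repair defect were exposed to test compounds. Growth inhibition was measured relative to vehicle-treated controls.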

[4] = NCI Yeast Anticancer Drug Screen. Data for the cln2 rad14 strain (AID 165);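 further: 0% = growth equal to vehicle treated cultures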; conditions: S. cerevisiae cln2 rad14 strain, at 50.0 µM, hits give high values
How it was run: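 Growth inhibition, relative to vehicle-treated controls, is the read-out. The test organism is a yeast strain with defined genetic alterations, cln2 rad14.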

[5] = NCI Yeast Anticancer Drug Screen. Data for the bub3 strain (AID 167); conditions: S. cerevisiae bub3 mutant strain, at 50.0 µM, hits give high values
How it was run: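 Compounds were applied to a genetically altered yeast strain carrying a cell-cycle control defect. Growth inhibition was scored against vehicle-treated controls.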

[6] = NCI Yeast Anticancer Drug Screen. Data for the mlh1 rad18 strain (AID 175); conditions: S. cerevisiae mlh1 rad18 strain growth inhibition; at 50.0 µM; hits give high values
How it was run: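 Cells of a genetically altered yeast strain, deficient in DNA damage repair, were treated with compound. Their growth was then compared with that of vehicle-treated cultures to give inhibition.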

Measured: growth inhibition

CCCC(=O)Oc1ccc(C(C)C)cc1
inactive: [1] 6% and 13.8% | [2] -22.3% and -1.45% | [3] -8.2% and 2.05% | [4] 10.4% and -31.6% | [5] -9.75% and 13.3% | [6] 5.8% and 10.1%

O=c1[nH]c(SCc2ccccc2[N+](=O)[O-])nc2nc[nH]c12
inactive: [1] -3.6% and -22.9% | [2] -20.8% and 6.4% | [3] -11.8% and -0.5% | [4] -12.7% and 23.1% | [5] -10.8% and -30% | [6] -1.9% and -8.05%

CN(C)CC(O)c1cc2ccccc2c2ccccc12 (stereo unspecified)
inactive: [1] 3.3% and -1.9% | [2] 22.6% and -10.7% | [3] 3.4% and -2.3% | [4] -8.8% and -32.2% | [5] 18.4% and -5.5% | [6] 8.65% and -14.2%

O=C(NCc1ccccc1)C1C(=O)C(=O)N(Cc2ccccc2)C1=O (stereo unspecified)
inactive: [1] -29.4% and 4.55% | [2] -22.6% and 0.8% | [3] -12.2% and -8.45% | [4] 2% and 14% | [5] -8.8% and -3.45% | [6] -36% and 2.6%

COC1OC(COC(C)=O)C(OC(C)=O)C(OC(C)=O)C1NC(=O)N(CCCl)N=O (stereo unspecified)
inactive: [1] -0.5% and -15.6% | [2] -7.1% and -8.6% | [3] -1.2% and -13.6% | [4] 9.65% and 20.3% | [5] 7.95% and 16.2% | [6] -10.5% and -14%

CC(C)N=C(N)C(N)=NC(C)C
inactive: [1] 20.1% and -65.4% | [2] -18% and 6.55% | [3] -2.5% and -13.2% | [4] -67.2% and -46.5% | [5] 1.8% and -11.1% | [6] -14.6% and -16.9%

N#CC(c1ccc([N+](=O)[O-])cc1)C(CC(=O)c1ccccc1)c1ccccc1 (stereo unspecified)
inactive: [1] -1.3% and -14.2% | [2] -3% and -14.6% | [3] -15.2% and -17.2% | [4] -28.3% and -46.9% | [5] 37.8% and 12.6% | [6] 36.5% and 14.3%

COC(=O)NC1C(=O)OC(C2OC2(C)C)C1(C)C (stereo unspecified)
inactive: [1] -4% and -2.5% | [2] -22.9% and -12.8% | [3] -5.3% and -32.8% | [4] 4.35% and -7.9% | [5] -17.1% and -31.4% | [6] -6.15% and -27.4%

CCCCCCCCCCSCC(CO)NC(=O)/C=C/c1c(C)[nH]c(=O)[nH]c1=O (stereo unspecified)
inactive: [1] 1.95% and 30.7% | [2] -13.7% and 15.2% | [3] 2.45% and 2% | [4] -27.2% and 14.8% | [5] -14.4% and -14% | [6] 9.55% and -47.1%

CCOC(=O)CNC(=O)c1ccccc1
inactive: [1] 3.7% and -12.2% | [2] -7% and -36.4% | [3] -9.55% and -7.05% | [4] -8% and -13.8% | [5] -2.35% and 27.1% | [6] -1% and -4.65%

O=c1cc2oc3cc(O)c(O)cc3c(-c3ccccc3)c-2cc1O
inactive: [1] -4.25% and 15.2% | [2] -16.1% and 32.5% | [3] -3.15% and 25.9% | [4] -5.9% and -23.8% | [5] -10.2% and 15.9% | [6] -4.15% and 34.9%

CC(=O)OCC1OC(n2c(=S)n(-c3ccc(C)cc3)c(=O)c3ccccc32)C(OC(C)=O)C(OC(C)=O)C1OC(C)=O (stereo unspecified)
inactive: [1] 2.2% and 32% | [2] 6.1% and 18.4% | [3] -11.1% and 15.9% | [4] 21% and 21.2% | [5] -6.65% and 14.7% | [6] -9.4% and 4.9%

[Cl][Pr]([Cl])[Cl]
inactive: [1] 21.9% and 19.1% | [2] -7.65% and 5.55% | [3] -3.4% and 33.6% | [4] 1.6% and 19.1% | [5] 7.65% and 22.9% | [6] 1.4% and 42.2%

O=c1[nH]c(F)nc2c1ncn2C1OC(CO)C(O)C1O (stereo unspecified)
inactive: [1] -9.5% and -20.3% | [2] -5% and -12.8% | [3] -5.7% and -20.9% | [4] -16.4% and 8.4% | [5] 8.75% and -10.6% | [6] -21.2% and 6%

OC1CC2CCC(C1)S2 (stereo unspecified)
inactive: [1] -1.3% and 4.3% | [2] -25.3% and -2.75% | [3] -3.7% and 13.3% | [4] 9.85% and 13.3% | [5] 2.5% and 4.4% | [6] -11.6% and -1.55%

Oc1ccccc1CNCc1ccccc1O
inactive: [1] -6.65% and -16.2% | [2] -13.5% and -2.7% | [3] -5.5% and -33% | [4] 23.8% and -28.1% | [5] 0.5% and -28.2% | [6] -1.05% and 3.55%

CC(=O)OCCN(CCOC(C)=O)C(C)=O
inactive: [1] 22.6% and -2.1% | [2] 5.7% and 8.4% | [3] 19.1% and 0.4% | [4] 7.3% and -18.9% | [5] -1.45% and -10.7% | [6] 17.9% and -3.75%

O=[N+]([O-])c1ccc2c(c1)C(=Nc1ccccc1)c1cccc([N+](=O)[O-])c1-2
inactive: [1] 6.55% and -21.9% | [2] 16.2% and -12.8% | [3] 15.6% and -6.05% | [4] -36.9% and -24.8% | [5] 8.8% and 8.9% | [6] 20.3% and -26.3%

C=CCOC(=O)C(C)OC(=O)C(C)O (stereo unspecified)
inactive: [1] 35.3% and 15.3% | [2] 11.8% and 10.6% | [3] 13.6% and -3.75% | [4] 11.6% and -4% | [5] 6.85% and -0.4% | [6] 9.85% and 1.9%

O=C(CCl)NC(Cc1c[nH]c2ccccc12)C(=O)O (stereo unspecified)
inactive: [1] -7.95% and 9.8% | [2] -50.7% and -0.75% | [3] 1.1% and -0.95% | [4] 23.3% and 14.8% | [5] -10.2% and 8.7% | [6] 4.25% and -1.05%

Cc1ccc(C(=O)/C=C/c2ccc3c(c2)OCO3)cc1
inactive: [1] -6.75% and 8.6% | [2] 16% and -4.7% | [3] 13.6% and 21.4% | [4] -8.95% and -1.75% | [5] 29.4% and 25.3% | [6] 15.4% and 37%

O=c1c(O)c(-c2ccc(O)c(O)c2)oc2cc(O)ccc12
inactive: [1] -15.2% and -57% | [2] -14.6% and -40.4% | [3] -3.25% and -24.9% | [4] 0.2% and -25% | [5] -15.1% and -48.1% | [6] -3.7% and -37.3%

CCCCCC(O)C1C(=O)OC(C)C(O)/C=C/C=C/C=C/C=C\C=C(\C)C(O)CC(O)CC(O)CC(O)CC(O)CC(O)CC1O (stereo unspecified)
inactive: [1] 2.6% and 13.8% | [2] 16.9% and -17.5% | [3] -18.1% and -4.65% | [4] 68.2% and 1.3% | [5] 5.85% and 12.3% | [6] 62.3% and 6.3%

O=C(O)/C=C/C=C/C(=O)O
inactive: [1] -5.1% and 14.2% | [2] -4.45% and -10.2% | [3] -3.8% and -1.95% | [4] 7.8% and -17.9% | [5] -0.8% and -14.6% | [6] -10.6% and 2.75%

CCCCCCC1OCC(CC)C(CCC)O1 (stereo unspecified)
inactive: [1] 24.4% and 2% | [2] 23.6% and 6.9% | [3] 17.1% and -6.05% | [4] -12.2% and -9.7% | [5] 17.2% and 15.2% | [6] 30.4% and -9.4%

Nc1ccc(C(F)(F)F)cc1[N+](=O)[O-]
inactive: [1] -33.3% and 12.1% | [2] -19.9% and 5.6% | [3] -49.6% and 12.5% | [4] -43.6% and 10.2% | [5] -35.1% and 3.5% | [6] -22.5% and 9.15%

O=C(O)C(O)C(O)C(O)C(=O)CO (stereo unspecified)
inactive: [1] -2.25% and -13.1% | [2] -27.3% and -1.05% | [3] -4.9% and -10.4% | [4] -32.6% and -40.5% | [5] -16.9% and -42.5% | [6] -19.2% and 13.7%

O=C1NC(=S)S/C1=C/c1ccnc2ccccc12
inactive: [1] 18.2% and 6.7% | [2] 14.8% and 9.3% | [3] 19.4% and -3.1% | [4] 20.9% and -32.1% | [5] 5.45% and -8.75% | [6] 1.25% and -11.6%

NC(N)=NC(N)=Nc1ccc(S(N)(=O)=O)cc1
inactive: [1] 21.6% and 10.5% | [2] 14.7% and 4.3% | [3] 13.4% and 14.7% | [4] -13.8% and -48.6% | [5] 34.2% and -9.8% | [6] 34.2% and 18.5%

O=C(O)C1=C/C(=C(/c2ccccc2)c2cc(C(=O)O)c(O)c3ccccc23)c2ccccc2C1=O
inactive: [1] 4.2% and -7.7% | [2] -29.1% and -27.1% | [3] -21.2% and -34.4% | [4] 22.7% and 23.1% | [5] -9.45% and -3.8% | [6] -1.45% and -4.1%

CCCCCCC1OCC(COC)O1 (stereo unspecified)
inactive: [1] 5.25% and 2.25% | [2] -3.1% and -10.5% | [3] -1.9% and -11.1% | [4] -4.55% and 6% | [5] 0.5% and -2.35% | [6] -2.45% and -10.2%

C=CC/C(=N\OS(=O)(=O)O)SC1OC(CO)C(O)C(O)C1O (stereo unspecified)
inactive: [1] 2.2% and 4.75% | [2] -30.6% and -21.5% | [3] -0.75% and -20.6% | [4] 13.4% and 7.4% | [5] -14% and -30.2% | [6] -14.9% and -10.7%

COC(=O)C(C)NC(=O)c1c2nc3c(C(=O)NC(C)C(=O)OC)ccc(C)c3oc-2c(C)c(=O)c1N (stereo unspecified)
inactive: [1] 2.9% and 13.8% | [2] 14.7% and -7.2% | [3] 0.1% and -14.9% | [4] 22% and 15% | [5] 7.25% and -4.65% | [6] 29.1% and -4.85%

CC(=O)c1c(-c2ccc(Cl)cc2)c(C#N)c(=S)n(C2OC(CO)C(O)C(O)C2O)c1-c1ccccc1 (stereo unspecified)
inactive: [1] 5.1% and 4.5% | [2] 1.95% and 6.1% | [3] 28.1% and 34.5% | [4] 33.1% and -7.6% | [5] -2.95% and 39.5% | [6] 56.6% and 15.9%

CC(=O)OCC1OC(CCC#N)C(OC(C)=O)C(OC(C)=O)C1OC(C)=O (stereo unspecified)
inactive: [1] 10.7% and 1.7% | [2] 15.5% and 14.2% | [3] 17.4% and 2.35% | [4] -12% and -1.35% | [5] 9.3% and -4.05% | [6] 13.6% and 11.3%

COc1cc2c(cc1OC)CN1CCc3cc(OC)c(OC)cc3C1C2 (stereo unspecified)
inactive: [1] -1.3% and 16.1% | [2] -54.6% and 11.9% | [3] -28.2% and 14.3% | [4] 0.7% and 7.8% | [5] -51.4% and 17.4% | [6] -38.5% and 18.1%

— PubChem BioAssay (NCI)
